In the library only some 2.4% were active in any assay of this set; here they are far more common.
Anthrax LT inh: qHTS Assay for Anthrax Lethal Toxin Internalization; Cells, anthrax lethal toxin internalization, FRET ratio (460/530); Potency, µM (titrated, usually from 40 µM), most hits filed as inhibitors; hit rate 0.67% among 70,000; further: nearly all actives have a fitted effect of over 50% in size
AmpC det inh: Promiscuous and Specific Inhibitors of AmpC Beta-Lactamase (assay with detergent). purified AmpC, nitrocefin hydrolysis with detergent. hit rate 0.09% among 71,000. Potency, µM (doses to about 28.7 µM). AID 584, 2007; active means well fitted curve in the direction sought with a large enough effect; inconclusive means small, poorly fitted or top-dose-only effect
Target sequence (P00811 whole entry, looked up): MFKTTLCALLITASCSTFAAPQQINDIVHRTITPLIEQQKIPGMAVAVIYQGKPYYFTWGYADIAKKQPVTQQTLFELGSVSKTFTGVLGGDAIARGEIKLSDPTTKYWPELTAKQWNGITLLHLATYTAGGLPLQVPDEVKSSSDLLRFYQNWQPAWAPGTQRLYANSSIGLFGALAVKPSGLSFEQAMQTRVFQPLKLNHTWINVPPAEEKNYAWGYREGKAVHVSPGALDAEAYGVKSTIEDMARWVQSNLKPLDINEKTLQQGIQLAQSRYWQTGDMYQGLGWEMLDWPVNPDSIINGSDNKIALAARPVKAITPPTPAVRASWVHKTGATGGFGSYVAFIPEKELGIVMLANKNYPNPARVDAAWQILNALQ
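E. coli AmpC (5.3 nM) in 20 mM phosphate pH 7.0 with 0.01% Triton X-100, preincubated 15 min RT with compound; nitrocefin (2 uL of 800 uM stock) hydrolysis followed by 480 nm absorbance every 20 s over 4 min.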
Prx2 Sm inh: Schistosoma Mansoni Peroxiredoxins (Prx2) | Potency, µM | Schistosoma mansoni peroxiredoxin 2 (Prx2) | S. mansoni Prx2 activity coupled to TGR/GSH (TGR is thioredoxin glutathione reductase), NADPH fluorescence loss, qHTS | AID 448, 2006 | hit rate 0.07% among 65,000
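Coupled assay in which S. mansoni TGR passes NADPH reducing equivalents via glutathione to Prx2, which reduces H2O2. Compounds were preincubated 15 min at room temperature with 25 nM TGR/50 nM Prx2 mix. Kinetic NADPH fluorescence loss (ex 365/em 450 nm) was monitored.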
AmpC nodet inh: Promiscuous and Specific Inhibitors of AmpC Beta-Lactamase (assay without detergent). AID 585, 2007. AmpC nitrocefin hydrolysis, absorbance 480 nm, no detergent. Potency, µM (series often up to 28.7 µM). P00811. hit rate 1.8% among 71,000
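Enzyme, pH 7.0 phosphate. Compound titrations were pre-incubated with AmpC for 15 min at room temperature before nitrocefin (stock 800 uM) addition; product formation was recorded at 480 nm every 20 s for 4 min.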
A number is an active result; n = inactive; u = inconclusive; x = no result given; [ ] = another dose, or the depositor's remark. Unless noted, the call rests on the fitted dose curve.

SMILES | Anthrax LT inh | AmpC det inh | Prx2 Sm inh | AmpC nodet inh
CC(C)CCSc1nnc(Cn2c(=O)sc3ccccc32)n1C | n | n | n | 4µM[single pt active]
COC(=O)c1cc(NC2c3ccccc3C(=O)N2c2cccnc2)cc(C(=O)OC)c1 (stereo unspecified) | n | n | n | 3.98µM[single pt active]
CCOC(=O)CNC(=O)C(Cc1ccccc1)NS(=O)(=O)c1ccc2c(c1)CCC(=O)N2 (stereo unspecified) | n | n | n | n
CCSc1nnc(Cn2c(=O)sc3ccccc32)n1C | n | n | n | 4µM[single pt active]
COC(=O)[C@@H]1C[C@H]1[C@@H](NS(=O)(=O)c1ccc2ccccc2c1)c1ccccc1 | u | n | n | n
COc1cc(N=C(N)N=C(N)N)c2ncccc2c1 | n[8 µM] | n[5.75 µM] | n | n[5.75 µM]
Cc1cc(=O)oc2cc(NC(=O)C3COc4ccccc4O3)ccc12 (stereo unspecified) | u | n | n | 10µM
CN(C)c1ccc(C(=O)OCC(=O)Nc2ccc(S(N)(=O)=O)cc2)cc1 | n | n | n | 16µM[single pt active]
C[C@@H]1CC[C@@]2(OC1)O[C@H]1[C@@H](O)[C@H]3[C@@H]4CC[C@H]5C[C@@H](O[C@@H]6O[C@H](CO)[C@H](O[C@@H]7O[C@H](CO)[C@@H](O)[C@H](O[C@@H]8OC[C@@H](O)[C@H](O)[C@H]8O)[C@H]7O[C@@H]7O[C@H](CO)[C@@H](O)[C@H](O[C@@H]8O[C@H](CO)[C@@H](O)[C@H](O)[C@H]8O)[C@H]7O)[C@H](O)[C@H]6O)[C@H](O)C[C@]5(C)[C@H]4CC[C@]3(C)[C@H]1[C@@H]2C | u | n | x | n
CO[C@@H]1CC=C2CCN3CCC4=C(CC(=O)OC4)[C@]23C1 | n | n | n | n
N#Cc1cccc(-c2ccc3ncnc(NCc4ccccc4)c3c2)c1 | u | n | n | n
CN(C)Cc1c[nH]c2ccccc12 | u | n | n | n
CN(C)c1cccc(C(=O)Nc2cccc(F)c2)c1 | x | n | n | n
CN(C(=O)c1ccc2c(=O)n3c(nc2c1)CCCCC3)c1ccccc1 | n | n | n | n
c1ccc(CCCNc2nnnc3ccccc23)cc1 | n[8 µM] | n[5.75 µM] | n | n[5.75 µM]
COc1ccccc1-c1nnc(SCC(=O)NCc2c(C)c(Cl)cc(C(C)C)c2O)o1 | 10µM | n | n | n
c1ccc(C(c2ccccc2)N2CC3(CCNCC3)C2)cc1 | 10µM | n | n | n
CCCCCCCCCCCCCCCCCCOC[C@@H](COP(=O)([O-])OCC[N+](C)(C)C)OC | n | n | n | n
CCC/C=C(\CCC)C(NS(=O)(=O)c1ccccc1)c1ccc(C(F)(F)F)cc1 (stereo unspecified) | u | n | n | 13µM[single pt active]
CC(C)(O)[C@H]1[C@H]2OC(=O)[C@@H]1[C@]1(O)C[C@H]3O[C@]34C(=O)O[C@H]2[C@]14C (tested in a mixture with another compound) | n | n | n | n
O=C(c1ccco1)N1CCN(c2ncccn2)CC1 | n | n | n | 4µM[single pt active]
O=C(O)c1nnsc1-c1ccc(-c2snnc2C(=O)O)cc1 | n[8 µM] | n[5.75 µM] | n | n[5.75 µM]
Cc1cc(CN2CCN(CCC#N)CC2)c(O)c(C2(C)CCCCC2)c1 | 13µM | n | n | n
Cc1ccccc1OCc1nc(-c2ccc(NC(=O)c3ccc4c(c3)OCO4)cc2)no1 | n | n | n | 13µM
CS(=O)(=O)N1CCc2cc(-c3csc(NC(=O)Cc4cccs4)n3)ccc21 | 12.6µM | n | n | u
SMILES | Anthrax LT inh | AmpC det inh | Prx2 Sm inh | AmpC nodet inh
C=N[C@H](C(=O)N[C@@H]1C(=O)N2[C@@H]1SC(C)(C)[C@@H]2C(=O)O)c1ccccc1 | u | 0.16µM | n | 0.13µM
CCOc1ccc(NC(=O)CSc2nnc(Cn3c(=O)sc4ccccc43)n2C)cc1 | n | n | n | 4µM[single pt active]
CCOC(=O)OCC1OC(C#Cc2ccc(C)cc2C)C=CC1OC(=O)OCC (stereo unspecified) | n[8 µM] | x | x | x
O=C(Nc1ccc2c(c1)OCO2)c1ccc(COc2ccc3c(c2)CCC3)o1 | 6.31µM | n | n | n
CC(C)NC(=O)N1CCC2(CC1)CCN(S(=O)(=O)c1ccccc1)CC2 | u | n | n | n
O=C(Nc1cccc(-c2nc3ccccc3[nH]2)c1)c1cccc(NC(=O)c2ccco2)c1 | 16µM | n | x | n
CN(C)CCn1nnnc1SCC1=C(C(=O)O)N2C(=O)[C@@H](NC(=O)Cc3csc(N)n3)[C@@H]2SC1 | n[3.58 µM] | n | n | n
CCN1CCN(CCC(=O)Nc2ccccc2OC)CC1 | n | n | n | n
CCOC(=O)CN1C(=O)C(O)=C(C(C)=O)C1c1ccccc1 (stereo unspecified) | x | n | n | n
Cc1ccc(S(=O)(=O)N[C@H]2COC(=O)[C@H](C)COC(=O)C/C=C\[C@H]2C)cc1 | n[0.064 µM] | x | x | x
COc1ccc(OCC2CN3C(CCC(C)C3c3ccc(Br)cc3)C(=O)O2)cc1 (stereo unspecified) | n[8 µM] | x | x | x
CCOC(=O)N/N=C1/C[C@@H](O)[C@@H](O)[C@@H]2[C@@H]3C(=O)N(c4cccc(Oc5ccccc5)c4)C(=O)[C@H]3CC[C@H]12 | n[1.6 µM] | x | x | x
COc1cccc(NC(=O)c2oc3ccccc3c2NC(=O)C(C)(C)C)c1 | 13µM | n | n | n
Cc1cnc(CNc2ccnc(-c3ccc(C(=O)N(C)C)cc3)n2)cn1 | u | n | n | n
CO[Si](CCCNCCC[Si](OC)(OC)OC)(OC)OC | n | n | x | n
CCN(CC)C(=O)c1ccc(CS(=O)(=O)c2ccc(OC)cc2)o1 | n | n | n | 3.98µM[single pt active]
COc1cccc(-c2cnc(NCc3cc(Cl)ccc3O)n2C)c1 | u | n | n | 13µM
CCCCN1C(=O)c2ccccc2C1C(=O)NC1CCCC1 (stereo unspecified) | n | n | n | n
COc1ccc(NC(=O)NCCN2CCc3ccccc3C2)cc1 | n | n | n | n
CN(C)CCCc1c2ccccc2nc2ccc(Cl)cc12 | n[8 µM] | n[5.75 µM] | n | n[5.75 µM]
Cn1c(=O)c(-c2ccccc2)nc2cnc(N3CCOCC3)nc21 | u | n | n | n
CC1(C)S[C@@H]2[C@H](NC(=O)C3(N)CCCCC3)C(=O)N2[C@@H]1C(=O)O | n[8 µM] | 0.01µM | n | 0.01µM
COc1ccc(-c2nc(CSCC(=O)N3CCN(c4cccc(C)c4)C(C)C3)c(C)o2)cc1OC (stereo unspecified) | 10µM | n | n | n
Cc1c(NC(=O)c2ccc(N3C(=O)C4C5C=CC(C5)C4C3=O)cc2)c(=O)n(-c2ccccc2)n1C (stereo unspecified) | u | n | n | n
COc1ccc(NC(=O)c2cc(-c3cc(C)ccc3O)n[nH]2)cc1Cl | u | n | n | n
SMILES | Anthrax LT inh | AmpC det inh | Prx2 Sm inh | AmpC nodet inh
Cc1cc(C)nc(SCC(=O)c2ccc(O)cc2O)n1 | n | n | n | 4µM[single pt active]
COc1ccc(OC)c(C2CC(=O)c3c([nH]c(C(=O)OC(C)C)c3C)C2)c1 (stereo unspecified) | u | n | n | 2.51µM[single pt active]
CCOC(=O)N1CCN(c2c(Nc3ccc4c(c3)OCCO4)c(=O)c2=O)CC1 | u | n | n | 4µM[single pt active]
COc1cccc(-c2ccc3ncnc(NCCNC(C)=O)c3c2)c1 | n | n | n | n
Cc1cc(C)cc(N(CC(=O)N2CCn3c2nc2ccccc23)S(=O)(=O)c2c(C)noc2C)c1 | u | n | n | 4µM[single pt active]
Cc1ccc2oc(=O)c3cc(C(=O)NCCN4CCN(C)CC4)sc3c2c1 | n | n | n | 3.98µM[single pt active]
CC(=O)N1C[C@@H]2C[C@H](C1)c1cccc(=O)n1C2 | u | n | n | n
COc1ccccc1-c1nnc(SCC(=O)Nc2c(Cl)cccc2Cl)o1 | n | n | n | n
O=C1CCn2nc(-c3ccc(Cl)cc3)cc2N1 | n | n | n | 4µM[single pt active]

Screening data deposited in PubChem BioAssay by National Center for Advancing Translational Sciences (NCATS).
